From the supplement of paper PMC3334620
Whole data set: some 33,000 sequences, median “E-score (-0.5 to 0.5)” near -0.016, cut for the highest 2% near 0.32. Only a selection was taken, and the highest values are over-represented in it overall.

Target: T1, Stp1 (UniProt B3LFK1)
T1 sequence: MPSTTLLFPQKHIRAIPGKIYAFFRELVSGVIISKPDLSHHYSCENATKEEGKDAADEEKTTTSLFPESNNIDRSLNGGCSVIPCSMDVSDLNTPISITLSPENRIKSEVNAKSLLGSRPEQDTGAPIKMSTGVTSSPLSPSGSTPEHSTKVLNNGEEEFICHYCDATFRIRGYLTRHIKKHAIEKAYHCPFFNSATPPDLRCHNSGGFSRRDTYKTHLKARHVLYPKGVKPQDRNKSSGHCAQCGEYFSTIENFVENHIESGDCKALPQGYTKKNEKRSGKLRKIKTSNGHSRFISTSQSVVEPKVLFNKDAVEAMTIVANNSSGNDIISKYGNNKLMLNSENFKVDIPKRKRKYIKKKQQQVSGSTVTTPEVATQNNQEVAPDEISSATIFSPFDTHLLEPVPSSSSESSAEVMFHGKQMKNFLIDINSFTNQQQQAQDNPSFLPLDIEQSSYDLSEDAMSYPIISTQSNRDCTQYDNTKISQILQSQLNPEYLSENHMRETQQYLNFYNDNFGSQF
Test: PBM E-score (8-mer binding enrichment) (E-score (-0.5 to 0.5)); higher = stronger / more preferred TF binding
Conditions: protein concentration: 200 nM; construct: GST-full length
Experimental: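 Universal 'all 10-mer' protein binding microarrays (Agilent AMADID 015681) probed with GST-tagged S. cerevisiae TFs (full-length or DBD) made by in vitro transcription/translation (PURExpress), about 100-200 nM. Bound TF was detected with fluorescent anti-GST. Each ungapped 8-mer (which stands for itself and its reverse complement) is scored by the PBM enrichment score (E-score), a modified Wilcoxon-Mann-Whitney statistic from -0.5 to +0.5, computed with the Universal PBM Analysis Suite. Scale: above 0.35 generally sequence-specific binding.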

| Sequence | PBM E-score |
| --- | --- |
| ATGTTACA | 0.182 |
| CCCGCTCC | -0.241 |
| AAGGGCGC | 0.354 |
| CGGCGCTA | 0.453 |
| GAGCCGAA | 0.232 |
| AGGCCAAT | -0.152 |
| CACTTAGC | 0.0853 |
| TAAGTCGA | -0.123 |
| CTTATAAA | 0.115 |
| GCACGTGC | 0.352 |
| CGCCACAG | -0.0135 |
| AAGGCATT | 0.322 |
| GGACTCTA | -0.344 |
| CGCCGCCC | 0.346 |
| ACCGCCGC | 0.389 |
| AAGGCGGT | 0.105 |
| CGCCGCGA | 0.379 |
| CTTCAAGC | 0.0107 |
| ACGTAGAT | -0.0617 |
| CCCGGCGG | -0.317 |
| ACACCTTA | 0.0262 |
| ATTACGGA | 0.0935 |
| AGCGGAAC | -0.0267 |
| CGCAAAAG | 0.0708 |
| GCCGAGGA | 0.0308 |

| Sequence | PBM E-score |
| --- | --- |
| GGCGGAAC | 0.125 |
| ATCTATTG | 0.0947 |
| ATCGGCGG | 0.262 |
| CCCTTGCA | -0.163 |
| AATATCGT | 0.141 |
| CTCGCCAC | -0.0166 |
| AAAGAAAT | 0.128 |
| ACCATCAA | -0.149 |
| GCTAAAGA | 0.0376 |
| AGAGGCAA | 0.0357 |
| AGGCGACG | 0.209 |
| AAAAGGCA | 0.359 |
| GCGGCCGC | 0.373 |
| GAGATAGA | -0.0115 |
| ATAGCAGC | -0.187 |
| CCCCTAAA | -0.228 |
| ACTACGGC | 0.359 |
| AAGGACCG | -0.117 |
| CCTGCGAC | -0.287 |
| TACGTAAA | 0.189 |
| CCTTGATC | 0.1 |
| CAGGCGGC | 0.3 |
| GGGGCAGA | -0.0961 |
| GCGCAAAA | 0.227 |
| AGTGGGTG | -0.0322 |

| Sequence | PBM E-score |
| --- | --- |
| GGATTGAA | -0.0161 |
| GATGGTCC | -0.219 |
| AGGTACCC | -0.414 |
| CGCCCTGA | 0.0616 |
| ACAACTAT | 0.0651 |
| GAACGGGA | -0.0828 |
| ACGCGGAT | 0.236 |
| GCAGACCC | -0.107 |
| CGGCATTC | 0.441 |
| ACATAAAC | 0.129 |
| GGCGCCAC | 0.384 |
| ATGCGAAC | -0.103 |
| ACAGATAA | -0.0189 |
| ATGCGCCC | 0.158 |
| ACTCCCAG | -0.264 |
| AACGCACA | -0.0113 |
| ACCCCGCT | -0.174 |
| GCGTACAA | 0.167 |
| CCGTGGGA | 0.047 |
| CTCGCCGA | -0.0672 |
| CCTGCGGC | 0.331 |
| CACGCGGC | 0.459 |
| GAACGGCC | 0.233 |
| AGCACTAA | 0.132 |
| CACGAGGA | 0.102 |

| Sequence | PBM E-score |
| --- | --- |
| AAGATTAA | 0.084 |
| CACTCGGC | 0.28 |
| CAGCACGA | -0.0106 |
| AGTACGGA | 0.154 |
| CGGCGTCA | 0.399 |
| CCGGCACC | 0.254 |
| TGATTCCA | -0.0134 |
| ATGCCGAG | 0.31 |
| GTGCCAAA | 0.119 |
| GTCGGCGA | -0.0125 |
| AATCGCCT | 0.302 |
| AACCTGTC | -0.17 |
| CGGCTCCC | 0.187 |
| AAGTCCGT | -0.0471 |
| ACCACGGC | 0.327 |
| ACCATGCC | 0.199 |
| CATATATA | 0.256 |
| GTTCCATA | -0.164 |
| ATCCTGCA | -0.159 |
| AGGGCGTC | 0.131 |
| CGTCTTAC | -0.0611 |
| ATCAACCG | -0.0921 |
| ATATATTA | 0.329 |
| ATATTCGG | 0.0873 |
| CGGAGGAA | -0.229 |

| Sequence | PBM E-score |
| --- | --- |
| CTGCACGA | -0.152 |
| AGGCAAAA | 0.344 |
| GTAAGAGA | -0.0111 |
| ACGTCGTG | -0.00714 |
| GGAAACTA | -0.133 |
| CCCGTACC | 0.191 |
| TAACGGCA | 0.31 |
| AGGGTAAC | -0.165 |
| CCTTGCAC | 0.127 |
| AACGGCGT | 0.448 |
| CGTGTGGA | 0.016 |
| ACGGCCCT | 0.275 |
| ACGTGGCA | 0.152 |
| GGCCGCCC | -0.0498 |
| ATGGGAAC | -0.132 |
| CAGAAAGG | 0.0864 |
| ACCGCGTA | 0.051 |
| AAAGTCGA | -0.15 |
| CCCGTCCC | -0.249 |
| CGGCAGAA | 0.328 |
| GAAGGGCA | 0.231 |
| ACGCGCCG | 0.412 |
| CGTAATAC | 0.186 |
| GGGCGTAA | -0.0217 |
| ATTGTGCC | 0.322 |

| Sequence | PBM E-score |
| --- | --- |
| GCCTTGTA | 0.354 |
| ATAATGCC | 0.325 |
| CGGCGGCA | 0.418 |
| AAGGCGGG | -0.112 |
| CGAGGCGA | 0.289 |
| AACTATCG | -0.203 |
| ACCGTAGC | -0.138 |
| CGCTTGGC | 0.0526 |
| CGGCGAAC | 0.317 |
| ACCGTGCA | -0.0437 |
| GCAACGGC | 0.411 |
| GAATAGTC | -0.205 |
| AAGAGGCT | 0.0613 |
| CATTGCCA | -0.0509 |
| CTGCTTCA | -0.155 |
| CGAGGCCA | -0.178 |
| TCCGTAAA | 0.0695 |
| CGAACGGA | 0.207 |
| ACCGGCAG | -0.121 |
| AGCATGCG | 0.016 |
| GCCATACC | -0.0417 |
| CACGGCCG | 0.338 |
| GGATGCCC | -0.245 |
| TGTGCAAA | -0.111 |
| GAACTCCA | -0.0707 |

| Sequence | PBM E-score |
| --- | --- |
| CCGGCAAG | -0.0231 |
| CACGGCTC | 0.469 |
| CGTAAGGA | -0.0941 |
| ATAGGGAC | -0.211 |
| AGACGGCA | 0.449 |
| CGCAAGTC | -0.309 |
| CCGCGCCG | 0.462 |
| AAAAGGCT | 0.0632 |
| ACGGCTGG | 0.139 |
| ACAGGGGT | -0.338 |
| AAATAAGG | 0.0174 |
| CGCGCGGC | 0.483 |
| AAGGCGAT | 0.329 |
| ATCACGGG | 0.00016 |
| CTTGCCTC | 0.0687 |
| AGACAAAG | 0.00552 |
| AGCCGCCC | 0.11 |
| AGGCCGGG | -0.163 |
| AACGCTCC | -0.122 |
| CTGGGAAC | 0.0375 |
| GCTGCGAC | -0.089 |
| GCCGTATA | 0.475 |
| CCCTAAAC | -0.193 |
